A selection: hits, their analogues and other compounds. The true share with any hit is near 3.3%.
INS-1E GSIS act = GLuc luminescence reporter in INS-1E cells, primary screen for activators of glucose-dependent secretion of insulin; actives 0.61% (n = 370,000); INS-1E GLuc reporter insulin secretion, 2-3 h; activation, % at 16.6 µM; AID 743287, 2014;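 active = lowest replicate activation of at least 40%, so every replicate reaches that level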
FGF22 binding = binders of human FGF22 protein, primary screen, FGF22 synaptogenesis inhibitor project, biophysical, thermal shift, single point | Fibroblast growth factor 22 (Homo sapiens), Q9HCT0 | actives 1.5% (n = 340,000) | activity (Tm shift, normalised), % at 9.99 µM | recombinant FGF22 thermal shift, SYPRO orange fluorescence; percent of sucrose octasulfate shift, DMSO zero;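 active = mean Tm shift, scaled 0 neutral to 100 positive control, at about 1.3% or above, every replicate too, limit read from the data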
ERAP1 inh = human ERAP1 aminopeptidase inhibitors, primary screen, biochemical, single point, plate reader. AID 652197, 2013. recombinant ERAP1, Leu-AMC fluorescence, 60 min. Endoplasmic reticulum aminopeptidase 1 (Homo sapiens), Q9NZ08. actives 0.15% (n = 340,000). inhibition, % at 10.7 µM;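 active = mean replicate inhibition of at least 30%, or all replicates individually reaching that 30% level; inactive = mean below 30% and not every replicate reaching it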
CASP6 VEID inh = human caspase-6 inhibitors, primary screen, biochemical, VEID-R110 fluorescence, single point, set 2; inhibition, % at 12.5 µM; purified caspase-6, Z-VEID-R110 cleavage fluorescence; AID 686996, 2013; actives 0.53% (n = 350,000);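 active = mean inhibition across replicates at least about 35%, with every replicate also reaching that limit, limit read from the data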
Target sequence (P55212 24-179 limits assumed): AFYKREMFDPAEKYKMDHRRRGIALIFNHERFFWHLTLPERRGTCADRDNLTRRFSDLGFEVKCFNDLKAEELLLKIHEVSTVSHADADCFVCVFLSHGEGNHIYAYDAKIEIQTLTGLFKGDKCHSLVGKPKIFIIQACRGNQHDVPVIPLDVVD
Target sequence (P55212 194-293 limits assumed): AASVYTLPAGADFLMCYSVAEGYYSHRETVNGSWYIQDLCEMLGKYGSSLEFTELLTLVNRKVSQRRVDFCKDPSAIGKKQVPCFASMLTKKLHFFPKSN
SIRT5 inh = SIRT5 desuccinylase inhibitors, primary screen, biochemical, fluorescence imaging, single point, set 5 | NAD-dependent protein deacylase sirtuin-5, mitochondrial (Homo sapiens), Q9NXA8 | Purified SirT5, succinyl-peptide AMC, trypsin-coupled fluorescence | inhibition, % at 15 µM | actives 1.1% (n = 330,000) | AID 652115, 2013; in the data active = inhibition above about 15%
Target sequence (Q9NXA8 whole entry, looked up): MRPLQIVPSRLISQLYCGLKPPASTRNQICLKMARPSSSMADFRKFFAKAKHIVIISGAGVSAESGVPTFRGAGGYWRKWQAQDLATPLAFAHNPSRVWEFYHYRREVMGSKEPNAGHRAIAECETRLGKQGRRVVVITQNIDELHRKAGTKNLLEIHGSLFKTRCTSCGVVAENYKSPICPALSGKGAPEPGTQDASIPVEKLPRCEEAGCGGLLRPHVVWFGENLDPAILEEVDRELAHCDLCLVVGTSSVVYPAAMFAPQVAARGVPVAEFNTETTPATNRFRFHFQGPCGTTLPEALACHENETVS
Each line names hits and unclear results; the compound was inactive in the other large screens.

CC(=O)c1ccc(Nc2nc(N3CCOCC3)nc(N3CCOCC3)n2)cc1	none
O=C(CCC1CCCN(Cc2cccc3c2OCO3)C1)NCc1ccc(F)c(F)c1 (stereo unspecified)	SIRT5 inh 38
C[C@@H]1CN([C@H](C)CO)C(=O)CCCn2nncc2CO[C@H]1CN(C)C(=O)Nc1cccc2ccccc12	SIRT5 inh 76
C[C@H](CO)N1C[C@H](C)[C@@H](CN(C)C(=O)c2ccc3c(c2)OCO3)Oc2ncc(/C=C/c3ccccc3)cc2C1=O	none
CC(=O)OCC(=O)C1=CCC2C3CCC4=CC(=O)C=CC4(C)C3(F)C(OC(C)=O)CC12C (stereo unspecified)	FGF22 binding 43.0
NC(=O)c1ccc(-c2c(-c3ccccc3)sc3ccccc23)cc1	SIRT5 inh 29
O=C(NCC[C@@H]1CC[C@@H](NC(=O)C2CCC2)[C@H](CO)O1)c1cc(Cl)cc(Cl)c1	none
CN1CCN(CCCNC(=O)c2ccc(/C=C3\Sc4ccccc4N(Cc4ccc(F)cc4)C3=O)cc2)CC1	INS-1E GSIS act 76
COCC(=O)Nc1ccc2c(c1)C(=O)N(C)C[C@@H](OC)[C@@H](C)CN(C(=O)NC(C)C)[C@@H](C)CO2	none (no result: CASP6 VEID inh)
CCCCCCCCN1C(=O)[C@@H](CC(=O)N2CCCC2)C[C@@]2(C(=O)OC)C1=C[C@H](C1CCCC1)O[C@@H]2C	INS-1E GSIS act 112.0 (no result: SIRT5 inh)
Cc1c(CC(=O)O)c(=O)oc2c(C)c(OCc3c(F)cccc3Cl)ccc12	none
O=C(COc1cccc2cccnc12)N1CCc2ccccc21	FGF22 binding 43
CCOC(=O)C1=NOC(COc2ccccc2C=O)C1 (stereo unspecified)	SIRT5 inh 23
Cc1ccc(-n2c(SCC(=O)Nc3nccs3)nc3c(c2=O)SCC3)cc1	INS-1E GSIS act 82 (no result: FGF22 binding, ERAP1 inh, CASP6 VEID inh, SIRT5 inh)
CC(C)Cc1ccc(CN2CC[C@@H](NS(=O)(=O)c3ccccc3)C2)cc1	SIRT5 inh -2.2 (no result: INS-1E GSIS act)
COc1cc(/C=C2\C(=N)N3N=C(S(C)(=O)=O)SC3=NC2=O)cc(OC)c1OCCOc1ccc(C)cc1	FGF22 binding 1.7, SIRT5 inh 20
COc1ccc(NC(=S)NCCc2ccccc2)c(C)c1	CASP6 VEID inh 36
C[C@H](CO)N1C[C@H](C)[C@@H](CN(C)Cc2ccc(C(=O)Nc3ccccc3N)cc2)Oc2ccc(NC(=O)Cc3cn(C)c4ccccc34)cc2CC1=O	none
COc1ccccc1NS(=O)(=O)c1cc(C(=O)NC2CCN(Cc3ccccc3)CC2)ccc1C	CASP6 VEID inh 55 (no result: INS-1E GSIS act)
CCCNC(=O)[C@H]1[C@H](CO)[C@H]2Cn3c(ccc(-c4ccc(F)cc4)c3=O)[C@H]2N1CC1CC1	SIRT5 inh 16
CCCn1c(O)c(C=Nc2ccccc2)sc1=S	none
Cc1ccc(S(=O)(=O)N[C@H]2C=C[C@@H](CC(=O)NC3CCCCC3)O[C@@H]2CO)cc1	none
COc1ccccc1C1C(C#N)=C(N)Oc2c1oc(CO)cc2=O (stereo unspecified)	none
C[C@H](CO)N1C[C@H](C)[C@H](CN(C)Cc2ccc(C(F)(F)F)cc2)Oc2ccc(NC(=O)CCC(F)(F)F)cc2C1=O	none
COc1cccc(S(=O)(=O)N(C)C[C@H]2Oc3cc(C4=CCCCC4)ccc3S(=O)(=O)N([C@@H](C)CO)C[C@@H]2C)c1	none
C[C@H](O)C#Cc1ccc2c(c1)O[C@H](CN(C)C(=O)Nc1ccccc1)[C@H](C)CN([C@@H](C)CO)S2(=O)=O	none
CC(C)NC(=O)N(C)C[C@@H]1Oc2ccc(NS(C)(=O)=O)cc2C(=O)N([C@@H](C)CO)C[C@@H]1C	none (no result: FGF22 binding)
Cn1nnnc1SCC(=O)Nc1cccc([N+](=O)[O-])c1	none
COc1ccc(OCCN2C(=O)NC(C)(c3ccc(C)cc3)C2=O)cc1 (stereo unspecified)	none (no result: FGF22 binding, ERAP1 inh, CASP6 VEID inh, SIRT5 inh)
COc1ccc(NC(=O)Nc2ccc3c(c2)C(=O)N([C@@H](C)CO)C[C@@H](C)[C@@H](CN(C)Cc2ccc(C(F)(F)F)cc2)O3)cc1	SIRT5 inh 19.8
CCOc1cccc(C(=O)Nc2ccc(NC(=O)c3cc4ccccc4o3)c(OC)c2)c1	none
C[C@@H]1CN([C@H](C)CO)C(=O)c2cc(NS(=O)(=O)c3ccccc3)ccc2O[C@@H](C)CCCCO[C@H]1CN(C)Cc1ccc(Cl)c(Cl)c1	none
CCOC(=O)C1=C(C)NC(=O)C1CC(=O)O (stereo unspecified)	none (no result: FGF22 binding, ERAP1 inh, CASP6 VEID inh, SIRT5 inh)
Cc1ccc(-n2cc(CN3CCN(Cc4nccn4C)CC3)c(-c3ccc(F)cc3)n2)cc1	SIRT5 inh 112
CN(C)CCNC(C(=O)Nc1cc(Cl)cc(Cl)c1)c1ccccc1 (stereo unspecified)	FGF22 binding 43
C[C@@H]1CN([C@@H](C)CO)C(=O)c2cc(NC(=O)Nc3ccc4c(c3)OCO4)ccc2O[C@@H]1CN(C)C(=O)Nc1ccc(C(F)(F)F)cc1	SIRT5 inh 16
CC1(C)Cc2c(cnn2-c2ccccc2)C(NC(=O)CCN2CCCC2=O)C1 (stereo unspecified)	INS-1E GSIS act 41
CNC[C@@H](CC1CCCCC1)NC[C@H](CC(C)C)NCCc1cccc(C(F)(F)F)c1	INS-1E GSIS act 480 (no result: SIRT5 inh)
COc1ccc(C=C(C#N)c2ccc(OC)cc2)cc1	none
Cc1ccc(NS(=O)(=O)c2cccc(C(=O)NCCCn3ccnc3)c2)cc1	none
Cc1noc(C)c1NC(=O)N(C)C[C@H]1OCCCC[C@@H](C)Oc2ccc(NC(=O)c3ccccc3)cc2C(=O)N([C@H](C)CO)C[C@H]1C	none (no result: FGF22 binding)
O=C(Nc1ccc(F)cc1)C1COc2ccccc2O1 (stereo unspecified)	INS-1E GSIS act 184
CCOc1cccc(C(=O)NC(=S)Nc2ccc(Cl)cc2C(=O)O)c1	FGF22 binding 43.5
C[C@@H]1CCCCO[C@@H](CN(C)S(=O)(=O)c2cccs2)[C@H](C)CN([C@@H](C)CO)C(=O)c2cc(NC(=O)c3ccccc3)ccc2O1	none (no result: ERAP1 inh, CASP6 VEID inh, SIRT5 inh)
Cc1ccc(OCC(=O)Nc2ccc3c(c2)OCO3)cc1C	none
COc1ccc(C(=O)NCCN2CCOCC2)c(OC)c1	FGF22 binding 44
COc1ccc(NC(=O)N(C)C[C@@H]2OCCCC[C@@H](C)Oc3ccc(NC(=O)Nc4cccc5ccccc45)cc3C(=O)N([C@@H](C)CO)C[C@@H]2C)cc1	none (no result: ERAP1 inh, CASP6 VEID inh, SIRT5 inh)
CC(=O)c1cc(N2CCOCC2)ccc1[N+](=O)[O-]	SIRT5 inh 15
C[C@@H]1CN([C@@H](C)CO)C(=O)c2cc(C#CCc3ccccc3)cnc2O[C@@H]1CN(C)C(=O)C1CCC1	none
CN(C)C(=O)[C@@H]1[C@@H](CO)[C@@H]2Cn3c(ccc(-c4ccccc4)c3=O)[C@H]1N2CCc1ccccc1	SIRT5 inh 29
COc1ccccc1NC(=O)C1CC(O)CN1C(=O)Oc1ccccc1 (stereo unspecified)	none (no result: SIRT5 inh)
Cc1noc(C)c1NC(=O)Nc1cccc2c1O[C@@H](CN(C)C)[C@H](C)CN([C@H](C)CO)C2=O	none
COc1ccc(NC(=O)C2=CC=CN3CCS(=O)(=O)N=C23)c(OC)c1	SIRT5 inh 28
O=C(NCC(F)(F)F)[C@@H]1[C@@H](CO)[C@@H]2Cn3c(cccc3=O)[C@@H]2N1Cc1cccc(F)c1	SIRT5 inh 16.4
O=C(Nc1ccccc1)c1cccc(Cn2cc(C(F)(F)F)ccc2=O)c1	SIRT5 inh 24 (no result: ERAP1 inh)
